Assay results reported in PubChem BioAssay AID463165 (Johns Hopkins Ion Channel Center, 2010).
The campaign covered roughly 310,000 compounds. About 1,400 (0.45%) were called active.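 The calls were made as follows: active = B-score, a plate-corrected calcium signal, over three deviations above library mean, with baseline fluorescence within five deviations of library mean; inactive = the rest.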 For the sample, actives were picked, then their nearest neighbours and some compounds at random.

The compounds below were run against Regulator of G-protein signaling 4 (Homo sapiens) (UniProt P49798) (assay: RGS4 inhibitors, primary screen, cell-based, HEK293 M3R inducible RGS4, calcium flux (AID 463165;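 also: RGS4 expression induced by doxycycline in cells with stable M3 receptor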;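 as to B-score: B-score is computed from the integrated fluorescence ratio over baseline after carbachol; higher B-score means a larger calcium signal and so more RGS4 inhibition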)). Details: Fluo-4 calcium flux, at 10 µM, triggered by carbachol at its EC20; stronger effect = higher value.
Sequence of Regulator of G-protein signaling 4 (Homo sapiens) (P49798 whole entry, looked up): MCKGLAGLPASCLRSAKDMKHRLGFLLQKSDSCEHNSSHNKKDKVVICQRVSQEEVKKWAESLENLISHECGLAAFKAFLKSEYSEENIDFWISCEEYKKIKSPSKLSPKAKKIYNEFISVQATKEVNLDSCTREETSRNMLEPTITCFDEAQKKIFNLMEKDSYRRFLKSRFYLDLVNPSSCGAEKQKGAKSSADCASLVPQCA
`O=c1c2cc([N+](=O)[O-])ccc2nc2n1CCC2` was tested, and the B-score was “inactive”.
In the case of `Nc1ccccc1SCc1cc([N+](=O)[O-])cc2c1OCOC2`, the B-score is reported as “inactive”.
In the case of `COc1ccc(OCc2cn3c(C)cc(C)nc3n2)cc1`, the B-score is reported as “inactive”.
In the case of `OCCCC1CCCCN1Cc1nc(Cc2ccccc2Cl)no1` (centres undefined), the B-score is reported as “inactive”.
With `Cc1nn2c(=O)cc(COC(=O)c3ccc(NC(=O)C(C)(C)C)cc3)nc2s1` the B-score was 17.9 (active).
For `COC(=O)C1CCN(C(=O)c2cc(=O)[nH]c3ccccc23)CC1`, the B-score was 5.3 (active).
With `COc1cc(NC(=O)CSC(=S)N2CCCC2)c(OC)cc1Cl` the B-score was “inactive”.
With `O=C(O)c1ccc2c(c1)C(=O)N(c1ccc(/C=C/C(=O)c3ccccc3)cc1)C2=O` the B-score was 24.6 (active).
With `Nc1ccc(-c2nnc(-c3ccccc3)o2)cc1` the B-score was “inactive”.
For `Oc1c(Cl)cc(Cl)cc1/C=N/c1ncn[nH]1`, the B-score was “inactive”.
`CCc1nnc(NS(=O)(=O)c2ccc(N=Cc3c(C)[nH]n(-c4ccc(C)cc4)c3=O)cc2)s1` was tested, and the B-score was 5.86 (active).
`C1=C(N2CCOCC2)/C(=C/c2nc3ccccc3[nH]2)CC1` was tested, and the B-score was 5.95 (active).
For `COc1ccccc1-n1c(-c2cc(-c3ccco3)[nH]n2)n[nH]c1=S`, the B-score was “inactive”.
With `O=C(N/N=C/c1cc(Cl)cc([N+](=O)[O-])c1O)C(O)(c1ccccc1)c1ccccc1` the B-score was “inactive”.
`COc1ccc(CC(=O)NC2CCSc3ccccc32)cc1OC` (centres undefined) was tested, and the B-score was “inactive”.
In the case of `O=C(/C=C/c1ccc(N2CCOCC2)cc1)c1ccccc1`, the B-score is reported as “inactive”.
For `COc1ccc(CNS(=O)(=O)c2ccc(-c3cnc(C4CC4)o3)cc2)cc1`, the B-score was “inactive”.
In the case of `CCOc1ccc(NC(=O)C/C(C)=N/NC(=O)Cc2cccs2)cc1`, the B-score is reported as 7.41 (active).
With `C=CCNC(=O)CCCC(=O)NCC=C` the B-score was “inactive”.
For `Cc1cccc(-c2nnc(SCC(=O)O)n2Cc2ccccc2)c1`, the B-score was “inactive”.
`COc1ccc(C(=O)/C=C/c2ccc(OC3CSC3)cc2)cc1` was tested, and the B-score was “inactive”.
With `Oc1ccc(Br)cc1C=Nc1ccc2[nH]ncc2c1` the B-score was “inactive”.
With `CCC(c1nnnn1Cc1ccco1)N(CCc1ccccc1)Cc1cc2cccc(C)c2[nH]c1=O` (centres undefined) the B-score was “inactive”.
For `CCOC(=O)c1ccc(NC(=O)Cc2cccs2)cc1`, the B-score was “inactive”.
For `C#CCOc1ccccc1/C=C1/C(=O)ON=C1C`, the B-score was “inactive”.
For `COc1cc(/C=C2/C(=O)ON=C2C)ccc1OCc1ccccc1F`, the B-score was “inactive”.
For `C=CC(COCc1ccccc1)N(Cc1ccccc1)S(=O)(=O)c1ccccc1Br` (centres undefined), the B-score was “inactive”.
`Cc1ccc(N/C=C/C(=O)c2ccccc2)cc1C` was tested, and the B-score was “inactive”.
With `FC(F)(F)c1ccc(-n2cn[nH]c2=S)cc1` the B-score was “inactive”.
In the case of `O=C(O)c1cccc(S(=O)(=O)Nc2ccc(O)cc2Sc2nc3ccccc3s2)c1`, the B-score is reported as “inactive”.
In the case of `O=C(Nc1ccc(Cl)cc1)OCc1cc(-c2ccccc2)on1`, the B-score is reported as 6.27 (active).
In the case of `Cc1ccnc(NS(=O)(=O)c2ccc(NC(=O)c3oc4ccc(F)cc4c3C)cc2)n1`, the B-score is reported as “inactive”.
With `CCC(c1nnnn1Cc1ccccc1)N(Cc1cc2cc(OC)ccc2[nH]c1=O)CC1CCCO1` (centres undefined) the B-score was “inactive”.
For `O=C(Nc1cccnc1)c1ccc(Cl)c([N+](=O)[O-])c1`, the B-score was “inactive”.
With `O=C(Cn1ccc2cc(S(=O)(=O)N3CCCC3)ccc21)NCc1ccccc1` the B-score was “inactive”.
For `COc1cccc(OC)c1C(=O)Nc1ccc(Cc2ccncc2)cc1`, the B-score was “inactive”.
`O=C(O)CCC(=O)N(Cc1ccccc1)Cc1ccccc1` was tested, and the B-score was “inactive”.
With `COc1ccc2oc(C(=O)OCC(=O)N(CC(C)C)c3c(N)n(Cc4ccccc4)c(=O)[nH]c3=O)c(C)c2c1` the B-score was “inactive”.
`C=C(C)C(=O)O[C@H]1C/C(C)=C\C(=O)/C=C(\C)[C@H](O)[C@@H]2OC(=O)C(=C)[C@@H]21` was tested, and the B-score was 5.6 (active).
In the case of `CCOC(=O)c1c(NC(C)=O)sc2c(O)c(Br)ccc12`, the B-score is reported as “inactive”.
`O=C(CN1C(=O)COc2ccc(Cl)cc21)N1CCOCC1` was tested, and the B-score was “inactive”.
`O=C(CCN1CCc2ccccc2C(O)(c2ccccc2)C1)c1ccc2c(c1)OCCO2` (centres undefined) was tested, and the B-score was 8.45 (active).
For `COc1ccc(/C=C/C(=O)c2ccc(OC)cc2O)cc1`, the B-score was 6.02 (active).
`O=[N+]([O-])c1cc(Cl)cc(/C=N/NC(=S)Nc2cc(S(=O)(=O)N3CCOCC3)ccc2Cl)c1O` was tested, and the B-score was 6.74 (active).
In the case of `O=C(O)c1ccc2c(=O)n3c(nc2c1)/C(=C/c1ccc(OC(F)F)cc1OC(F)F)CC3`, the B-score is reported as “inactive”.
`CCc1nnc(NS(=O)(=O)c2ccc(NS(=O)(=O)c3ccccc3)cc2)s1` was tested, and the B-score was “inactive”.
In the case of `CCc1ccc(C2C(C#N)=C(N)N(N3CCOCC3)C3=C2C(=O)CC(C)(C)C3)s1` (centres undefined), the B-score is reported as 4.85 (active).
With `COCCn1c(SCC(=O)c2[nH]c(C)c(C(C)=O)c2C)nc2ccccc2c1=O` the B-score was “inactive”.
For `c1ccc(CN=C2Nc3ccccc3CS2)nc1`, the B-score was “inactive”.
`Cc1cc(C)c2nc(-c3ccco3)cc(C(=O)O)c2c1` was tested, and the B-score was “inactive”.
`COc1ccccc1C1C(C#N)=C(N)Oc2c1c(-c1ccccc1)nn2-c1ccccc1` (centres undefined) was tested, and the B-score was 8.32 (active).
In the case of `Clc1ccc(Nc2ncnc3c2nnn3Cc2ccccc2)cc1`, the B-score is reported as “inactive”.
`CC1(C)Cc2c(C#N)c(SCc3nc4ccccc4[nH]3)nc(N3CCOCC3)c2CO1` was tested, and the B-score was “inactive”.
`O=C(CSC1=NS(=O)(=O)c2cc(F)ccc2N1)Nc1ccccc1F` was tested, and the B-score was “inactive”.
For `Cc1c(NC(=O)c2coc(=O)c(Br)c2)c(=O)n(-c2ccccc2)n1C`, the B-score was 8.99 (active).
For `[O-][n+]1ccc(OCc2ccccc2)cc1`, the B-score was “inactive”.
For `Cc1nccn1CC(=O)N/N=C/c1ccc(O)c(O)c1`, the B-score was “inactive”.
In the case of `CN(CC1CCCN(CCc2cccc(C(F)(F)F)c2)C1)C(=O)c1ccc2nc[nH]c2c1` (centres undefined), the B-score is reported as “inactive”.
For `CCOC(=O)C1CCN(C(c2cc3cc(C)cc(C)c3[nH]c2=O)c2nnnn2C2CCCCC2)CC1` (centres undefined), the B-score was 6.12 (active).
With `CC(C)(C)OC(=O)CNC(=O)c1[nH]cnc1C(=O)N[C@@H](Cc1ccccc1)C(=O)OCc1ccccc1` the B-score was “inactive”.
`CC(C)c1nc(SCC(=O)Nc2cccc(C(=O)O)c2)c2c3c(sc2n1)CCCC3` was tested, and the B-score was 5.64 (active).
For `O=C(/C=C/c1cccc([N+](=O)[O-])c1)N1CCN(Cc2ccccc2)CC1`, the B-score was “inactive”.
In the case of `CCc1ccc(C2C(C#N)=C(N)N(N(C)C)C3=C2C(=O)CCC3)s1` (centres undefined), the B-score is reported as “inactive”.
`COc1ccc(S(=O)(=O)NCCc2cc3ccc(C)c(C)c3[nH]c2=O)cc1` was tested, and the B-score was “inactive”.
`Brc1ccc(-c2csc(N/N=C/c3ccc4c(c3)OCO4)n2)cc1` was tested, and the B-score was “inactive”.
`Cc1ccccc1Nc1nc(-c2cccnc2)cs1` was tested, and the B-score was “inactive”.
With `C=CCOc1cccc(C2NC(=O)c3ccccc3O2)c1` (centres undefined) the B-score was “inactive”.
`O=C1NCC(=O)N(Cc2ccccc2)/C1=C/c1ccccc1` was tested, and the B-score was “inactive”.
`COC(=O)c1c(C(=O)OC)c2n(c1C)CCS2` was tested, and the B-score was “inactive”.
For `CCOc1ccc(CNC(=O)CCC(=O)N2CCSc3ccccc32)cc1`, the B-score was “inactive”.
For `Cc1cc(C)c2[nH]c(=O)c(C(c3nnnn3Cc3ccc4c(c3)OCO4)N3CCCC3)cc2c1` (centres undefined), the B-score was “inactive”.
`CC(=O)Nc1ccc(Nc2c([N+](=O)[O-])cc(S(C)(=O)=O)cc2[N+](=O)[O-])cc1` was tested, and the B-score was “inactive”.
For `CN1C(=O)/C(=C\c2ccc(-c3ccccc3)o2)SC1=S`, the B-score was “inactive”.
`Oc1ccc(Br)cc1/C=N/Nc1ccccn1` was tested, and the B-score was “inactive”.
With `CC(=O)c1cccc(NC(=O)C2CCCN2S(=O)(=O)c2cccc3nsnc23)c1` (centres undefined) the B-score was “inactive”.
For `COc1ccccc1CN(C)C(=O)C1(c2ccc(Cl)cc2)CC1`, the B-score was “inactive”.
In the case of `COc1ccc(-c2nc3c(s2)CCc2onc(-c4ccc(Br)cc4)c2-3)cc1`, the B-score is reported as “inactive”.
`COc1ccc(-c2csc(NC(=O)COC(=O)c3ccc(Br)o3)n2)cc1` was tested, and the B-score was “inactive”.
For `O=C1CCCN1CCCNC(=S)Nc1ccc(F)c(Cl)c1`, the B-score was “inactive”.
With `CCCCOc1ccc(C(=O)N/C(=C/C=C/c2ccccc2)C(=O)N2CCOCC2)cc1` the B-score was “inactive”.
With `O=C(Nc1ccccc1Cl)c1ccccc1S(=O)(=O)c1ccccc1[N+](=O)[O-]` the B-score was “inactive”.
With `Cc1cc(C)nc(SCC(=O)c2ccc(Cl)cc2)n1` the B-score was “inactive”.
For `O=C(CN1CCCCCC1)Nc1ccc(Cl)cc1F`, the B-score was “inactive”.
In the case of `Cc1ccc(-c2csc(NC(=O)C3=COCCO3)n2)cc1C`, the B-score is reported as 9.56 (active).
`Cc1ccc(S(=O)(=O)N(CC(=O)NN=C2CCN(C)CC2)c2ccc(F)cc2)cc1` was tested, and the B-score was “inactive”.
For `O=C(O)C1C2C=CC(C2)C1C(=O)NCc1ccccc1` (centres undefined), the B-score was “inactive”.
In the case of `Cc1nc(Nc2ccc(S(=O)(=O)N3CCCC3)cc2)c2nnn(Cc3ccccc3)c2n1`, the B-score is reported as “inactive”.
With `CC(C)(CNC(=O)c1cc(=O)[nH]c2ccccc12)N1CCOCC1` the B-score was “inactive”.
`Nc1c(-c2ccc(F)cc2)cnn1C1CCS(=O)(=O)C1` (centres undefined) was tested, and the B-score was “inactive”.
With `CC(=O)c1ccc2c(c1)c1ccccc1n2CC(C)C` the B-score was “inactive”.
For `Nc1nc(-c2ccccc2)cc(-c2ccccc2)n1`, the B-score was “inactive”.
In the case of `O=C1c2ccccc2NC(c2ccc(-c3cccc(Cl)c3)o2)N1O` (centres undefined), the B-score is reported as 8.05 (active).
`CC(Oc1ccccc1)C(=O)Nc1c2c(nn1-c1ccccc1)CS(=O)C2` (centres undefined) was tested, and the B-score was “inactive”.
In the case of `COC(=O)Cn1cc(/C=C/[N+](=O)[O-])c2ccccc21`, the B-score is reported as 14.7 (active).
`O=C(O)C1C2CC2CN1C(=O)c1ccc(Cl)cc1Cl` (centres undefined) was tested, and the B-score was “inactive”.
In the case of `Cc1ccc(N(C(=O)c2ccc(CN3CCOCC3)o2)C(C(=O)NCCC(C)C)c2cccs2)c(C)c1` (centres undefined), the B-score is reported as “inactive”.
With `COc1ccc(N2CCN(C(c3cc4ccc(C)cc4[nH]c3=O)c3nnnn3C3CCCC3)CC2)cc1` (centres undefined) the B-score was “inactive”.
`Cc1ccc(-n2c(SCC(=O)N3CCC(C(=O)O)CC3)nc3ccccc3c2=O)cc1C` was tested, and the B-score was “inactive”.
With `O=C1CCNCCN1[C@H](CO)Cc1ccccc1` the B-score was “inactive”.
With `CCC1(c2ccccc2)NC(=O)N(CC(=O)c2ccc3c(c2)OCO3)C1=O` (centres undefined) the B-score was “inactive”.
In the case of `Cc1c(NC(=O)c2cc(-c3ccc(Br)cc3)on2)c(=O)n(-c2ccccc2)n1C`, the B-score is reported as “inactive”.
In the case of `CN=C(NC#N)NCCSCc1nc[nH]c1C`, the B-score is reported as “inactive”.
In the case of `COc1ccc(-c2csc(Nc3ccc(O)cc3)n2)cc1`, the B-score is reported as 8.75 (active).
In the case of `CC(C)Cc1nc(Nc2ccc(S(=O)(=O)N3CCCC3)cc2)c2nnn(Cc3ccccc3)c2n1`, the B-score is reported as 4.81 (active).
`COc1cccc(NC(C)=[N+](C)CCNS(=O)(=O)c2ccc(Cl)cc2)c1` was tested, and the B-score was “inactive”.
`CC(=O)NCCC(=O)Nc1nc(-c2ccc3c(c2)OCCO3)cs1` was tested, and the B-score was “inactive”.
In the case of `COC(=O)NNC(=O)C1CCC(C)CC1` (centres undefined), the B-score is reported as “inactive”.
With `O=C(OCc1ccc([N+](=O)[O-])cc1)C1CC(=O)N(Cc2ccccc2Cl)C1` (centres undefined) the B-score was “inactive”.
With `CCC(c1nnnn1Cc1ccco1)N(Cc1cc2cc(OC)ccc2[nH]c1=O)C1CCCCC1` (centres undefined) the B-score was 16.8 (active).
